This note sets out measurements from PubChem BioAssay (Tox21).

Molecules are shown by their SMILES. Results filed as inconclusive are left out. Values without a mark were called inactive. Active and inactive are the calls of the source. Unless noted, calls follow the shape of the full dose curve.

The target in assay [1] is Thyrotropin receptor (Homo sapiens) (UniProt P16473). Nature of the assay: qHTS assay to identify small molecule agonists of the thyroid stimulating hormone receptor (TSHR) signaling pathway (AID 1224843). Also: nearly all actives have a fitted effect of over 45% in size. Also: potency is read from the fitted curve at half-maximal effect. Put shortly: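 Cell line HEK293 with TSHR; density 800/well. Exposure 30 min RT. Readout HTRF cAMP (cAMP-d2/anti-cAMP-cryptate), 1 h RT before reading.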
Assay [2] is described as follows: qHTS assay to identify small molecule agonists of the hypoxia (HIF-1) signaling pathway - cell viability counter screen (AID 1224844). Also: nearly all actives have a fitted effect of over 50% in size. The procedure, abridged: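 Cells (HRE-bla ME-180, 2,000 per well) sat 5 hrs at 37C, got compound for 17 hrs, were read for CCF4-AM FRET, and were finally lysed with CellTiter-Glo for a 30 min room-temperature luminescence read.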
(In general: qHTS replaces the single test concentration by a dilution series.)

Assay [3] in a line: qHTS assay to identify small molecule agonists of H2AX (AID 1224845; active = well fitted activation curve with a large enough effect in the signal ratio in the repeat runs, not every such curve was filed as active; the % refers to the signal ratio). The procedure, abridged:
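Wild-type CHO-K1 cells plated overnight, then exposed 3 hr at 37C to compounds at 15 concentrations (0.76% DMSO). Lysed, then HTRF anti-pH2AX(S139)-cryptate/anti-H2AX-d2 detection after 24 hr at room temperature; emissions 665 and 620 nm.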

Assay [4] can be described thus: qHTS assay to identify small molecule agonists of the hypoxia (HIF-1) signaling pathway (AID 1224846; active = well fitted activation curve with a large enough effect in the signal ratio in the repeat runs, not every such curve was filed as active; the % refers to the signal ratio). The procedure, abridged: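 A low-serum medium (0.5% dialyzed FBS) holding 2,000 HRE-bla ME-180 cells per well is preincubated for 5 hrs, dosed with compounds by pintool, and kept a further 17 hrs at 37C, 5% CO2 before CCF4-AM FRET detection of beta-lactamase.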
Assay [5] can be described thus: qHTS assay to identify small molecule agonists of H2AX - cell viability counter screen (AID 1224847). Also: top concentration of the series differs between compounds; nearly all actives have a fitted effect of over 30% in size. Put shortly:
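Quantitative HTS viability measurement: CHO-K1 wild-type cells in serum (10% FBS) medium, short 3 hr drug exposure at 37C with 0.76% DMSO, CellTiter-Glo luminescent detection.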

Assay [6] is described as follows: qHTS RealTime-Glo MT Cell Viability Assay in HepG2 cells - 24 hour (AID 1224867; active = well fitted cell-killing curve with a large enough effect in the repeat runs; also: nearly all actives have a fitted effect of over 50% in size). Put shortly:
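HepG2 cells (600/well) were dispensed with RealTime-Glo reagents, incubated 5 h at 37 °C, then treated with compounds in DMSO for up to 40 h. Nonlytic NanoLuc luminescence reflecting viable cells was read at each stated time point.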
% is scaled to controls: 0 for no effect and ±100 for the full control effect.

Chain of Thyrotropin receptor (Homo sapiens) (P16473 whole entry, looked up): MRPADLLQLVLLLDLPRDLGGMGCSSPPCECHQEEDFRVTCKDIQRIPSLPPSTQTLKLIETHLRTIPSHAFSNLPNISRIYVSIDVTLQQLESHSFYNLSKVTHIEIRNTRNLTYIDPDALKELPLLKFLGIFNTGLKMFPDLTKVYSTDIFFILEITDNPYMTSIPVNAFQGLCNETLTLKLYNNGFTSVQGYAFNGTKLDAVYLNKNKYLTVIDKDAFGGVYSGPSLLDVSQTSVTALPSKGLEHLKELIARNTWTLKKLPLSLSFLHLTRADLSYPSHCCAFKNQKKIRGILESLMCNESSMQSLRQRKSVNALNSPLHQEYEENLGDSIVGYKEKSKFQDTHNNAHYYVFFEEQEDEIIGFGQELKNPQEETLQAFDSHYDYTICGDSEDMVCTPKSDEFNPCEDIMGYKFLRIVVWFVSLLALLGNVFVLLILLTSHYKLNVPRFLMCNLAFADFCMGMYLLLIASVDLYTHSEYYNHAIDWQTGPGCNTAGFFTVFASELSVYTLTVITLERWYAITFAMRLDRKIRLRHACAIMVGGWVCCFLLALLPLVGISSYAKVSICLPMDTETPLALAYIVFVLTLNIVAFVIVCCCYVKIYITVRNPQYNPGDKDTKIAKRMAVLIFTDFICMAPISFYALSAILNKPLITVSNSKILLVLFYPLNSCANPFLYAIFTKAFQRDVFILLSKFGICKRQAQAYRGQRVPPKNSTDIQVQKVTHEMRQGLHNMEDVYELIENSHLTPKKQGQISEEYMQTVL

In the case of `O=c1c(O)c(O)c1=O`, the Potency in assay [1] is 27.3 µM (active). The call in assay [2], in assay [3], in assay [4], in assay [5] and in assay [6] was inactive.

`O=C(O)P(=O)(O)O`: in assay [1], the Potency entry was “inactive”. For the same molecule, the call in assay [2], in assay [3], in assay [4] and in assay [6] was inactive.

On to `CC(C)C(=O)Nc1cccc(C2CN3CCSC3=N2)c1` (configuration not stated), for which the Potency result in assay [1] is “inactive”. The molecule was classed as inactive in assay [2], in assay [3], in assay [4], in assay [5] and in assay [6].

`CCN(CC)CC`: the Potency entry in assay [1] is “inactive”. The result in assay [2], in assay [3], in assay [4], in assay [5] and in assay [6] was inactive.

On to `COC(=O)c1cc(Cl)c(NC(C)=O)cc1OC`, for which the Potency entry in assay [1] was “inactive”. Also, the outcome in assay [2], in assay [3], in assay [4], in assay [5] and in assay [6] was inactive.

`COc1ccccc1N1CCN(CC(O)COc2cc(OC)c(OC)c(OC)c2)CC1` (configuration not stated): in assay [1], the Potency result was “inactive”. The molecule was classed as inactive in assay [2], in assay [3], in assay [4], in assay [5] and in assay [6].

On to `c1cc2ccc3ccc4ccc5cccc6c(c1)c2c3c4c56`, for which the activation was 11.3% [at 3.27 µM] in assay [1] and 6.16% [at 2.67 µM] in assay [4]. Also, the activity change, negative = cytotoxicity was -14.1% [at 2.72 µM] in assay [2], 0.956% [at 5.43 µM] in assay [5] and -0.157% [at 2.72 µM] in assay [6]. Also, in assay [3], the activation (H2AX phosphorylation) was -2.49% [at 5.45 µM].

Regarding `OCCC(F)(F)C(F)(F)C(F)(F)C(F)(F)C(F)(F)C(F)(F)F`, the Potency result in assay [1] is “inactive”. The molecule was classed as inactive in assay [2], in assay [3], in assay [4], in assay [5] and in assay [6].

`CCCCS`: in assay [1], the Potency result is “inactive”. Moreover, the call in assay [2], in assay [3], in assay [4], in assay [5] and in assay [6] was inactive.

Regarding `CCOc1ccccc1OCCN[C@H](C)Cc1ccc(OC)c(S(N)(=O)=O)c1`, the Potency result in assay [1] was “inactive”. In addition, the molecule was called inactive in assay [2], in assay [3], in assay [4], in assay [5] and in assay [6].

Consider `CC(=O)/C=C/C=C1/C2CCC(C2)C1(C)C` (configuration not stated), for which, in assay [1], the Potency is 18.8 µM (active). In addition, the molecule was called inactive in assay [2], in assay [3], in assay [4], in assay [5] and in assay [6].

With `CC12CCCC=C1C(=O)OC2=O` (configuration not stated), the Potency entry in assay [1] is “inactive”. The result in assay [2], in assay [3], in assay [4], in assay [5] and in assay [6] was inactive.

As to `O=C(CCBr)N1CCN(C(=O)CCBr)CC1`, in assay [1], the Potency result was “inactive”. In addition, the outcome in assay [2], in assay [3], in assay [4], in assay [5] and in assay [6] was inactive.

As for `CC(=O)OC/C=C(/C)CCC=C(C)C`, the Potency entry in assay [1] was “inactive”. Further, the molecule was called inactive in assay [2], in assay [3], in assay [4], in assay [5] and in assay [6].

As for `C=CCN1CCc2nc(N)sc2CC1`, in assay [1], the Potency result was “inactive”. Moreover, the molecule was called inactive in assay [2], in assay [3], in assay [4], in assay [5] and in assay [6].

Turning to `CCOC(=O)[C@H](CCc1ccccc1)N[C@H]1CS[C@H](c2cccs2)CN(CC(=O)O)C1=O`, the Potency result in assay [1] was “inactive”. Also, the molecule was called inactive in assay [2], in assay [3], in assay [4], in assay [5] and in assay [6].

Consider `Cc1ccc2ccccc2n1`, for which the Potency entry in assay [1] is “inactive”. For the same molecule, the outcome in assay [2], in assay [3], in assay [4], in assay [5] and in assay [6] was inactive.

For `NS(=O)(=O)c1cc2c(cc1C(F)(F)F)NCNS2(=O)=O`, in assay [1], the Potency result is “inactive”. In addition, the molecule was classed as inactive in assay [2], in assay [3] and in assay [5].

As to `Cc1ccc(S(=O)(=O)NC(=O)NN2CC3CCCC3C2)cc1` (configuration not stated), the Potency result in assay [1] is “inactive”. The molecule was called inactive in assay [2], in assay [3] and in assay [5].

Take `CCOC(=O)CC(C(C)=O)C(C)=O`: the Potency entry in assay [1] was “inactive”. The molecule was classed as inactive in assay [2], in assay [3], in assay [4] and in assay [6].

`CCC(=O)OCCOc1ccccc1`: the Potency result in assay [1] is “inactive”. For the same molecule, the molecule was classed as inactive in assay [2], in assay [3], in assay [4], in assay [5] and in assay [6].

As for `C[C@@H]1CCC[C@H](C)N1CCCC(O)(c1ccccc1)c1ccccn1` (some centres not stated), the Potency entry in assay [1] was “inactive”. The call in assay [2], in assay [3], in assay [4], in assay [5] and in assay [6] was inactive.

Turning to `C=C(C)C(=O)OCCCC`, the Potency result in assay [1] was “inactive”. For the same molecule, the molecule was classed as inactive in assay [2], in assay [3], in assay [4], in assay [5] and in assay [6].

For the molecule `Cc1ccc(NC(N)=O)cc1`, the Potency result in assay [1] is “inactive”. Moreover, the call in assay [2], in assay [3], in assay [4], in assay [5] and in assay [6] was inactive.

With `CC(C)(C)c1ccc(C(=O)CCCCl)cc1`, the Potency entry in assay [1] was “inactive”. The result in assay [2], in assay [3], in assay [4], in assay [5] and in assay [6] was inactive.

As to `O=C1c2ccccc2C(=O)N1CO`, in assay [1], the Potency result is “inactive”. Besides, the outcome in assay [2], in assay [3], in assay [4], in assay [5] and in assay [6] was inactive.

As to `NC[C@H]1O[C@H](O[C@H]2[C@H](O)[C@@H](O[C@H]3O[C@H](CO)[C@@H](O)[C@H](N)[C@H]3O)[C@H](N)C[C@@H]2N)[C@H](N)[C@@H](O)[C@@H]1O`, the figures for the activation in assay [1] and in assay [4] were -7.89% [at 19 µM] and -0.993% [at 15.8 µM], respectively. Moreover, the activity change, negative = cytotoxicity is 6.36% [at 15.8 µM] in assay [2], -0.161% [at 31.6 µM] in assay [5] and 0.499% [at 15.8 µM] in assay [6]. Also, the activation (H2AX phosphorylation) in assay [3] was -4.26% [at 31.6 µM].

For the molecule `COCc1nnc(-c2ccc[n+]([O-])c2)n1-c1c(Cl)c(Cl)cc2[nH]c(=O)c(=O)[nH]c12`, the Potency result in assay [1] was “inactive”. Also, the call in assay [2], in assay [3], in assay [4], in assay [5] and in assay [6] was inactive.
